# In PubChem BioAssay AID743266 (National Center for Advancing Translational Sciences (NCATS), 2014):
# The whole screen tested about 410,000 compounds, of which about 310 (0.076%) were called active. Inconclusive results (about 2%) are left out. For the sample, actives were picked, then their nearest neighbours and some compounds at random. A number with no mark means an inactive call. The call rests on the fitted dose curve; in most records, active means well fitted activation curve with a large enough effect; inconclusive means small, poorly fitted or top-dose-only effect, or another doubt; inactive means no such curve, though single readings can be large or run the other way.
# Target: Parathyroid hormone/parathyroid hormone-related peptide receptor (Homo sapiens) (UniProt Q03431)
# Experiment: qHTS for PTHR1 Agonists: Primary Screen; further: nearly all actives have a fitted effect of over 55% in size
# Conditions: HEK293 GP2 PTHR1 cells, GloSensor cAMP luminescence, 1 h; series mostly up to 115 µM; activation: at the top concentration
# Excerpt: The goal of the proposed studies is to discover new compounds that act as potent agonists on the parathyroid hormone receptor type-1 (PTHR1). The PTHR1 plays critical roles in maintaining blood calcium and phosphate levels, as well as in controlling bone remodeling. PTHR1 agonists could thus be useful for treating diseases such as hypoparathyroidism and osteoporosis. In the former disease, an agonist drug would help maintain normal blood calcium and phosphate levels under conditions of parathyroid hormone deficiency. In the latter disease, an agonist drug would stimulate new bone formation and thus reduce the risk of fracture, under conditions of bone fragility, as occurs in aging.
# To that end, we performed a quantitative high-throughput screening (qHTS) of the Molecular Libraries Probe Centers Network (MLPCN) compound libraries at the NIH Chemical Genomics Center (NCGC) for the parathyroid hormone receptor type-1 (PTHR1) using a unique HEK-293-derived cell line (GP2) that expresses the PTHR1 and a glosensor cAMP reporter construct.
# NIH Molecular Libraries Probe Production Centers Network [MLPCN]
# NIH Chemical Genomics Center [NCGC]
# Assay Submitter (PI): Thomas Gardella, Massachusetts General Hospital
# 4 microL are dispensed into a 1536-well micro plate to yield 3,000 cells/well. The plates are then incubated overnight, after which 4 microL of 0.5 mM of BIoTium Luciferin plus 0.5 mM IBMX are added. They are then incubated at 37 degree for one hour before 23 nL of compounds are added through pinning and then incubated at 37 degree again for another hour. After the plates are kept at room temperature for 15 min before they are read on the ViewLux to measure luminescence.
# Potency means the concentration at half of the fitted maximal effect.
# Parathyroid hormone/parathyroid hormone-related peptide receptor (Homo sapiens), sequence (Q03431 whole entry, looked up): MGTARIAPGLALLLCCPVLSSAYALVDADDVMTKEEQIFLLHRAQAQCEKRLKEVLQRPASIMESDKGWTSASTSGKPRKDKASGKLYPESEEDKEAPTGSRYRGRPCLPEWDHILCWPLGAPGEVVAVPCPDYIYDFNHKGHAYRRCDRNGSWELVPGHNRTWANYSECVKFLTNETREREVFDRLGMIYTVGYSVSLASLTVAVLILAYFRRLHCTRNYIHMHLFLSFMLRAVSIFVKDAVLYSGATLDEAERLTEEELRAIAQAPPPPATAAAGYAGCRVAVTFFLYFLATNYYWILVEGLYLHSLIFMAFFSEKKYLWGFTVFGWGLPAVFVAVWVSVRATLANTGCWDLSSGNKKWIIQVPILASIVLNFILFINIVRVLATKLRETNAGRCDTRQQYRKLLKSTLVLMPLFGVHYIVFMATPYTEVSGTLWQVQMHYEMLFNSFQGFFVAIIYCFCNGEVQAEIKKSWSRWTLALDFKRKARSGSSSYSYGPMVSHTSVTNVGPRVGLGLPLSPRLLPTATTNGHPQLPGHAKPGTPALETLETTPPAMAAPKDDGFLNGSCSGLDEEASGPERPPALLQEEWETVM
Structure (SMILES),activation,Potency,outcome
Cn1c(COc2ccccc2C(C)(C)C)nc2ccccc21,,,inactive
Cc1ccc(C(=O)Nc2cc3c(cc2N2CCCC2)n(C)c(=O)c(=O)n3C)cc1,4.66%,,
CC1CCCN(c2csc3ccc(F)cc3c2=O)C1 (configuration not stated),,,inactive
O=C(O)c1ccc(CSc2nc3cccnc3n2Cc2cccc(F)c2)cc1,-22.9%,,
CCN(CC)c1ccc(NS(=O)(=O)c2cc(-c3cc(C)no3)ccc2C)c(C)c1,-70.5%,,
COc1ccccc1NC(=O)Cn1cnc2ccc(S(=O)(=O)N3CCC(C)CC3)cc2c1=O,-5.33%,,
O=C(Cn1nc(C(F)(F)F)c2c1CCCC2)Nc1ccc(Cl)cc1,,,inactive
NS(=O)(=O)c1ccc(CCNC(=O)CCCn2c(SCC(=O)N3CCCC3)nc3ccsc3c2=O)cc1,,21.6 µM (active),
COC(=O)c1cc(NC(=O)CCc2c(C)nc3c4c(C)cc(C)nc4nn3c2C)cc(C(=O)OC)c1,-11.5%,,
O=C(CSc1nccn1C1CCCC1)Nc1cc(C(F)(F)F)ccc1Cl,-85.1%,,
Cc1ccc(C)c(N2CCN(C(=O)CN3C(=O)COc4ccc(S(=O)(=O)N5CCCCCC5)cc43)CC2)c1,7.52%,,
CN(C)Cc1c(O)ccc2c(=O)c(-c3ccccc3Cl)coc12,,,inactive
CCCCSc1ncnc2c1sc1nc(N3CCOCC3)c3c(c12)CCCC3,,79.4 µM (active),
COc1ccc(N2CCN(S(=O)(=O)c3ccc(-c4coc(C)n4)cc3)CC2)cc1,-12.8%,,
CC(C)c1ccc(NC(=O)c2ccc(Cn3nc(N4CCN(c5ccccc5)CC4)ccc3=O)o2)cc1,-7.89%,,
Cc1ccc(CN2COc3cc(C)c4c(oc(=O)c5ccccc54)c3C2)cc1,-9.61%,,
CCc1nc2c(cnn2-c2ccc(C)cc2)c(=O)n1-c1ccc(C)cc1,,,inactive
Cc1ccc(SCC(=O)Nc2ccc3oc(-c4ccccc4F)nc3c2)cc1,,,inactive
Cc1cc(C)cc(NC(=O)CSc2nc(=O)n(CCN3CCOCC3)c3c2CCC3)c1,-21%,,
CC1CCN(S(=O)(=O)c2ccc3c(c2)N(CC(=O)NCc2ccccc2Cl)C(=O)CO3)CC1,-14.9%,,
Cc1cccc(C)c1-n1ncc(C(=O)NCCCN2CCCCC2)c1C1CCN(C(=O)OC(C)(C)C)CC1,,14.1 µM (active),
COc1cc(NC(=O)CCn2nc(C)cc2C)cc(OC)c1OC,1.35%,,
CC(CCCc1ccccc1)NC(=O)c1nn(-c2ccc(Cl)cc2)nc1CO (configuration not stated),,,inactive
CC1=C(c2ccc(C)c(C)c2)S(=O)(=O)NC1=NCc1ccccc1Cl,,,inactive
CCOc1ccccc1N(CC)C(=O)Nc1cn(C)c(=O)c2ccccc12,,,inactive
COc1ccc(C2(Nc3cccc(F)c3)C(=O)c3ccccc3C2=O)cc1,-29.1%,,

Structure (SMILES),activation,Potency,outcome
Cc1cc(C)c(NC(=O)CCc2c(C)nc3c(c(C)nn3C(C)(C)C)c2C)c(C)c1,,,inactive
COc1ccc(NC(=O)Cn2c(=O)cc(C)c3c(C)nn(-c4cccc(Cl)c4C)c32)cc1OC,-21%,,
CCOc1ccc(-c2cc(C)n3nc(C(=O)Nc4ccc(C)c(C)c4)cc3n2)cc1,,,inactive
COC(=O)c1ccccc1NC(=O)c1ccc2c(=O)n3c(nc2c1)CCCCC3,-15.5%,,
CCN(CC)S(=O)(=O)c1ccc2c(c1)N(CC(=O)NCc1ccccc1)C(=O)CS2,,,inactive
COc1cccc2c1cc1c(=O)n(CC(=O)N3CCN(c4ccccc4)CC3)nc(C)n12,-14.5%,,
Cc1oc2ccc(O)c(CN3CCCCC3)c2c1C(=O)Nc1cccc(C(F)(F)F)c1,,,inactive
CCn1c(=O)c2cc(C(=O)NCCc3ccc(Cl)cc3)sc2c2ccccc21,,,inactive
O=C(NCCc1ccccc1)c1ccc2c(c1)N(Cc1ccc(F)cc1)C(=O)c1ccccc1S2(=O)=O,6.38%,,
CCN(C(=O)Cn1c(=O)nc(-c2ccccc2)c2cc(Cl)ccc21)c1cccc(C)c1,,,inactive
COc1ccccc1CNC(=O)CS(=O)(=O)c1cccc2nsnc12,,,inactive
CCc1ccc(CN(Cc2ccco2)C(=O)COc2ccc(Cl)c(C)c2)cc1,-18.1%,,
Cc1cc(OCC(=O)Nc2ncn[nH]2)c(C)c(C)c1Br,,,inactive
Cc1ccc(C)c(NC(=O)CSC2=Nc3ccccc3N=C(c3ccc(F)cc3)C2)c1,-0.791%,,
CC(=O)c1ccc(NC(=O)C2CCN(S(=O)(=O)c3c(C)noc3/C=C/c3ccc(C)cc3)CC2)cc1,-33%,,
CCN(Cc1ccccc1)Cc1c(O)ccc2c(=O)c(-c3ccc(Cl)cc3Cl)coc12,4.83%,,
COc1cccc(NC(=O)N2CCN(C(=O)c3nsc4ccccc34)CC2)c1,-1.57%,,
CCOc1cc(C2C(C(=O)Nc3ccc(OC)cc3)=C(C)Nc3nc(SC)nn32)ccc1O (configuration not stated),,,inactive
c1ccc(CSc2ncnc3c2sc2nc(N4CCOCC4)c4c(c23)CCCC4)cc1,,,inactive [at 57.5 µM]
CCOc1ccc(OCC)c(NS(=O)(=O)c2ccc3[nH]c(=O)ccc3c2)c1,,,inactive
Cc1ccc(-c2nc3cccc(C)n3c2Nc2ccc3c(c2)OCCO3)cc1,,,inactive
COc1ccc(Cn2cc(C(=O)c3ccc(C)cc3)c(=O)c3cc(OC)c(OC)cc32)cc1,-51.3%,,
CCCCN(CC)CCCNC(=O)c1nn(C)c2c1CS(=O)(=O)c1ccccc1-2,,,inactive
COC(=O)c1c(NC(=O)c2cc(=O)c3c(C)cc(C)cc3o2)sc2c1CCCC2,,,inactive
CCOc1ccc(CNCc2c(C(=O)O)c(C)n(Cc3cccc(OC)c3)c2C)cc1OC,,,inactive
COc1ccccc1CNC(=O)Cn1nc(C)c2nn(-c3ccc(Cl)cc3)c(C)c2c1=O,-25.9%,,
